Source: PubChem BioAssay (NCI)
“And” between values parts separate entries of the source, which are not always exact repeats. Equal entries are not always repeated. About 79,000 compounds went through this panel and 15% of them were active in at least one assay; those are over-represented in the sample as a whole. A number with no mark means an inactive call. The source made the active and inactive calls. No stated cut-off is given here; in the data, active means growth inhibition above about 70%; inactive means the rest.

Assay: NCI Yeast Anticancer Drug Screen. Data for the cln2 rad14 strain (AID 165);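 further: 0% = growth equal to vehicle treated cultures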
Settings: S. cerevisiae cln2 rad14 strain, stronger effect = higher value
Description: Growth inhibition of yeast strains with defined genetic alterations is measured as a screen for potential anti-cancer activity. Selected strains with alterations in DNA damage repair or cell cycle control were exposed to compounds and growth inhibition was measured relative to vehicle treated controls. The strain used in this assay is cln2 rad14

[1] = at 5.0 µM (retest, dose inferred, filed as 0.5)
[2] = at 50.0 µM (retest, dose inferred, filed as 5.0)

SMILES: CN(C)CNC(=S)S
- growth inhibition [1]: 97% (active)
- growth inhibition [2]: 51%

SMILES: O=Cc1ccc(-c2ccc(-c3ccc(CO)s3)o2)s1
- growth inhibition [1]: 3%
- growth inhibition [2]: 33%
- growth inhibition (at 50.0 µM): -8.55%

SMILES: O=C1/C(=C/c2ccccc2)CCC/C1=C\c1ccccc1
- growth inhibition [1]: 21%
- growth inhibition [2]: 52%
- growth inhibition (at 50.0 µM): 80.3% (active)

SMILES: c1ccc2sc(SSN3CC4CCC(CC4)C3)nc2c1
- growth inhibition [1]: 38%
- growth inhibition [2]: 89% (active)
- growth inhibition (at 50.0 µM): 21.6%

SMILES: Cc1cc2nc(CC(=O)c3ccncc3)c(=O)[nH]c2cc1C
- growth inhibition [1]: -9%
- growth inhibition [2]: 33%
- growth inhibition (at 50.0 µM): 30.1%

SMILES: Cc1ccc(NC(=S)C#N)cc1Cl
- growth inhibition [1]: 37%
- growth inhibition [2]: 40%
- growth inhibition (at 50.0 µM): 46.1%

SMILES: CN1CCc2cc3c(c4c2C1C(O)c1ccccc1-4)OCO3 (stereo not given)
- growth inhibition [1]: 7%
- growth inhibition [2]: 17%
- growth inhibition (at 50.0 µM): 31.8%

SMILES: O=[N+]([O-])c1ccc([I+]c2ccccc2)cc1
- growth inhibition [1]: 30%
- growth inhibition [2]: 87% (active)
- growth inhibition (at 50.0 µM): 82.9% (active)

SMILES: COc1c(C)c2c(c(O)c1C/C=C(\C)CCC(=O)O)C(=O)OC2
- growth inhibition [1]: 32%
- growth inhibition [2]: 95% (active)
- growth inhibition (at 50.0 µM): 90.2% (active)

SMILES: NC(=S)N/N=C\c1nccc2c(N)cccc12
- growth inhibition [1]: -12%
- growth inhibition [2]: 81% (active)
- growth inhibition (at 50.0 µM): 36.4%

SMILES: OC(Cc1cc(CC(O)(C(F)(F)F)C(F)(F)F)nc(CC(O)(C(F)(F)F)C(F)(F)F)c1)(C(F)(F)F)C(F)(F)F
- growth inhibition [1]: 29%
- growth inhibition [2]: 100% (active)
- growth inhibition (at 50.0 µM): 97.8% (active)

SMILES: CC1=CC[C@@H]2[C@@H](CC[C@@]2(C)O)C(C)(C)[C@H]1CC[C@@H]1[C@@]2(C)CC[C@@H](O)C(C)(C)O[C@@H]2CC[C@]1(C)O
- growth inhibition [1]: 18%
- growth inhibition [2]: 19%
- growth inhibition (at 50.0 µM): 46%

SMILES: O=C1NC(=O)C(=Nc2c(O)[nH]c(=O)[nH]c2=O)C(=O)N1
- growth inhibition (at 50.0 µM): -25.2% and -31.8%

SMILES: CCC(C(=O)O)C(=O)O.[NH-]CC[NH-].[Pt+2]
- growth inhibition (at 50.0 µM): -29.4% and -13.5%

SMILES: COc1c2occc2c(OC)c2c(=O)cc(C)oc12
- growth inhibition (at 50.0 µM): -0.65% and 8.7%

SMILES: NC(Cc1cnc[nH]1)C(=O)O (stereo not given)
- growth inhibition (at 50.0 µM): -0.05% and 3.55%

SMILES: Cc1cc(=O)cc(C)o1
- growth inhibition (at 50.0 µM): -2.45% and -47.6%
